Only some compounds are listed: those with a hit (about 7.6% of all), similar ones and a draw of the others.
M1 ag: agonists of M1 muscarinic receptor; CHO-M1 cells, Fluo-4 calcium fluorescence, agonist mode; active compounds read high; B-score at 10 µM; hit rate 3% among 64,000;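 active = fluorescence rise, raw or as B-score row- and column-corrected plate score, outside the 99.7% band of its plate's samples, either direction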
Cav32 inh: inhibitors of human Cav3.2 T-type calcium channel | AID 449739 | O95180 | B-score at 10 µM | hit rate 4% among 100,000 | Cav3.2-expressing cells, Fluo-4 calcium fluorescence FDSS; active compounds read low;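 active = single-dose well whose peak fluorescence ratio is a statistical outlier from its plate by either plate-standardised score or position-corrected B-score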
PLAP activator: activators of human placental alkaline phosphatase; P05187; purified PLAP enzyme, luminescent substrate read-out; active compounds read high; activation fold at 20 µM; hit rate 1.2% among 96,000; AID 696; in the data active = activation fold above about 2
Target sequence (P05187 whole entry, looked up): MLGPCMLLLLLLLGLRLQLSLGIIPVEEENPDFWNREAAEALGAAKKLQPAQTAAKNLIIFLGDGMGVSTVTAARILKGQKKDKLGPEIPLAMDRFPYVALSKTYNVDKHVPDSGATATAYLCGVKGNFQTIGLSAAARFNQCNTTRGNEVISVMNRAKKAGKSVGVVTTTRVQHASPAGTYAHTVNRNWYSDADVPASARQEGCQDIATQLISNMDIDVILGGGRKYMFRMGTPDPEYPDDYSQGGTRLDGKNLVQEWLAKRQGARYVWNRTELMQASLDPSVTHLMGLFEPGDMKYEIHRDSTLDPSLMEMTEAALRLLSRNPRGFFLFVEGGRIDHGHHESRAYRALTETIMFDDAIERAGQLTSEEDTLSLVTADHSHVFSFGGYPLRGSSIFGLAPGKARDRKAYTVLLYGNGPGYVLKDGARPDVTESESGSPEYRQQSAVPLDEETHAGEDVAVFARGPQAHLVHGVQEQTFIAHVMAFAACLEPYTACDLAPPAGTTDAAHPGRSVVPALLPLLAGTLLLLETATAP
M1 antag: blocks the rat M1 muscarinic receptor response to acetylcholine; P08482; CHO-M1 cells, Fluo-4 calcium, ACh EC80 antagonist mode; active compounds read low; B-score at 10 µM; hit rate 3.4% among 64,000; AID 628;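 active = calcium fluorescence response, raw or row-and-column corrected B-score, differing from the plate sample mean either way at a set confidence level, mostly lower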
M1 antag conf: M1 muscarinic receptor (rat) antagonism, confirmed; shares compounds with M1 antag; CHO-M1 cells, Fluo-4 calcium, ACh EC80 antagonism; active compounds read low; calcium response (max-min fluorescence) at 10 µM; hit rate 43% among 1,700; AID 677;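 active = calcium response below the same-plate mean of wells given acetylcholine alone at its 80%-effect dose, minus 3 SD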;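 note: raw fluorescence intensity difference in arbitrary instrument units and not normalized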
mGluR4 antag: acts on human mGluR4 in M1 antagonist selectivity test | shares compounds with M1 antag | CHO-mGluR4 calcium flux, Fluo-4 fluorescence, glutamate EC80; active compounds read low | fluorescence response (max-min) at 10 µM | hit rate 0.9% among 1,700 | AID 678;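 active = fluorescence response below the plate's average for near-maximal glutamate wells, less 3 SD of those wells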;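 note: raw unnormalized fluorescence span taken in the window right after glutamate addition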
An asterisk follows results filed as active; . = no result shown.

SMILES	M1 ag	Cav32 inh	PLAP activator	M1 antag	M1 antag conf	mGluR4 antag
Cc1cc(C)c(S(=O)(=O)N2CCN(c3nc4c(c(=O)n(C)c(=O)n4C)n3C)CC2)c(C)c1	-0.92	.	1.4	-0.12	.	.
O=C(COC(=O)c1cc[n+]([O-])cc1)NCC12CC3CC(CC(C3)C1)C2	.	0.021	0.9	.	.	.
CNc1nc(N)c(C(=O)C(C)(C)C)s1	1.2	0.079	1	-1.8*	599	260
CSc1nc(NCc2ccco2)c2c3c(sc2n1)CN(C)CC3	1.7	1.3	.	-2.8*	711	250
COc1ccc(Oc2coc3c(CN(C)C)c(O)ccc3c2=O)cc1	-0.058	-0.28	0.9	-3.7*	445*	211
O=C1CC(C2CCCO2)C(=O)N1c1cccc(Cl)c1 (stereo not drawn)	-0.27	-0.061	0.9	0.43	.	.
Cn1c(NCc2ccco2)nc2c1c(=O)n(Cc1ccc(Cl)cc1)c(=O)n2C	-1	-0.022	1	0.99	.	.
COc1ccc(N2C(=O)CSC23C(=O)N2CCCc4cccc3c42)cc1 (stereo not drawn)	-0.23	-0.19	1.4	-17*	28*	212
O=C(Nc1ccc(S(=O)(=O)Nc2nccs2)cc1)C1CCCCC1	0.72	0.33	1.1	-13*	682	209
CCOC(=O)c1ccc2ncc(C(=O)OCC)c(NCCCN3CCOCC3)c2c1	0.27	-0.32	1.5	-4.6*	405*	242
COc1ccc(-c2noc(-c3ccccc3C(=O)NCc3ccco3)n2)cc1	0.68	-2	0.8	0.45	.	.
CCN(CC)CCNC(=O)c1sc2nc(-c3ccccc3)cn2c1C	0.028	.	.	-0.79*	345*	212
COc1ccc(Nc2nc(N)nc(CN3CCC(Cc4ccccc4)CC3)n2)cc1	-1.4	-2.9	1.5	-10*	319*	265
CC(C)(C)C(=O)OCC1OC(n2cnc(C(N)=O)n2)C(O)C1O (stereo not drawn)	-0.64	-0.2	1	-11*	578	202
CN(C)c1ccc(-c2nn3c(-c4ccccc4Cl)nnc3s2)cc1	-0.37	-0.61	0.9	-5.9*	527	198
CCn1c(=O)[nH]c2cc(C(=O)N3CCN(c4ccccc4)CC3)ccc2c1=O	0.42	-0.3	0.8	-0.38	.	.
Nc1ccc(S(=O)(=O)NNC(=O)C(=O)NNc2ccccn2)cc1	.	.	1.7	.	.	.
C=CCn1c(COc2ccc(Cl)cc2)nnc1SCC(=O)N1CC(=O)Nc2ccccc21	0.2	-2	1.6	-0.93*	537	237
CCOc1cccc(NC(=O)C2CC(=O)N(C)C2)c1 (stereo not drawn)	-0.18	0.11	0.8	0.19	.	.
CCOC(=O)c1cnn(-c2ncnc3sc4c(c23)CCC4)c1N	-1.7	-0.26	1.2	-2.7*	617	204
O=C(c1cccs1)N1CCN(C2CCN(Cc3ccccc3)CC2)CC1	-1.5	-0.86	1.4	-4.8*	443*	276
CCOc1ccc(NC(=O)CS(=O)(=O)c2cn(C)c3ccccc23)cc1	.	0.21	0.9	.	.	.
CCn1cc(C(=O)N2CC(C)CC(C)C2)c(=O)c2cc(S(=O)(=O)N3CCOCC3)ccc21 (stereo not drawn)	-0.12	0.58	1.4	0.28	.	.
O=C(COC(=O)C12CC3CC(CC(C3)C1)C2)NCCc1ccccc1	.	-2.4	1.7	.	.	.
Cc1ccc(NC(=O)c2c(Cl)n(C)c3ccccc23)cc1	.	.	1.1	.	.	.
SMILES	M1 ag	Cav32 inh	PLAP activator	M1 antag	M1 antag conf	mGluR4 antag
CCSc1ccccc1C(=O)Nc1cc(C)on1	-0.61	0.14	0.9	-3.8*	537	193
Cc1ccc(O)c(-c2cc(-c3ccccc3C)[nH]n2)c1	-0.49	-3	1.6	0.63	.	.
COc1ccc(Oc2ccc3c(C(F)(F)F)cc(C(F)(F)F)nc3n2)cc1	.	0.033	1	.	.	.
COC(=O)CSC1=C(C#N)C(c2ccc(F)cc2)CC(=O)N1 (stereo not drawn)	-0.88	-0.095	1.1	-2.2*	632	197
Cn1cccc1P(=O)(c1cccn1C)c1cccn1C	0.66	0.25	1.2	-0.04	.	.
COC(=O)c1cc2sccc2n1Cc1nc(-c2ccc(OC)cc2)oc1C	0.23	-0.39	1	-2.6*	508	232
Cc1sc(/N=C/c2ccccc2O)c(C#N)c1C	.	.	1	.	.	.
CCn1c(CSc2ncccn2)nnc1SCC(=O)N1CCc2ccccc21	-0.95	.	0.9	-5.4*	474	225
COc1ccc(S(=O)(=O)N(CC(=O)N2CCOCC2)c2cc(Cl)ccc2OC)cc1OC	0.077	1.4	1.5	-0.13	.	.
COc1ccccc1CNC(=O)CS(=O)Cc1nc(-c2ccccc2C)oc1C (stereo not drawn)	0.015	-0.63	1.6	-2.7*	627	216
O=C(NCCCN1CCc2ccccc2C1)C1CCN(c2nnc(-n3cccc3)s2)CC1	-0.096	2.5	1.6	-2.9*	337*	209
COc1ccc(OC)c(NC(=O)CSc2nnc(CNC(=O)COc3ccc(Cl)cc3)o2)c1	-1.6	-3	1.1	1.1	.	.
CS(=O)(=O)N(CC(=O)NC1CCCCCC1)Cc1ccc(Cl)cc1	.	0.2	0.9	.	.	.
CCn1c(CSc2nc3ccccc3s2)nnc1SCC(=O)NCC(=O)OC	.	1.4	1.7	.	.	.
COc1ccc(O)c(CN2CCN(C/C=C/c3ccccc3)CC2)c1	-2.4	-0.27	1.4	-11*	454*	187
COc1ccc(Nc2nc(N)nc(CN3CCOCC3)n2)cc1	0.52	0.21	1	0.14	.	.
O=C(NC1CCN(Cc2ccccc2)CC1)C1CCN(c2nnc(-n3cccc3)s2)CC1	-0.65	1.5	1.6	-1.3*	278*	241
CC1CC(C)CN(CC(C)(C)NS(=O)(=O)c2ccccc2)C1 (stereo not drawn)	1.5	-0.036	0.7	-2.6*	548	246
O=S(=O)(c1ccc(OCC(O)CN2CCc3ccccc3C2)cc1)N1CCOCC1 (stereo not drawn)	0.62	0.44	1.3	-3.7*	422*	252
Clc1ccc2c(N3CCCC3)ccnc2c1	-0.12	-0.91	0.7	-3*	555	253
Cc1ccc(S(=O)(=O)N2CCC(=O)N(CCOC(=O)Nc3ccc(F)cc3)CC2)cc1	.	0.51	.	.	.	.
COc1ccccc1Nc1nc(N)nc(CN2CCC(Cc3ccccc3)CC2)n1	-0.3	-5.2*	1.6	-2.4*	452*	228
CCOCCCn1c(=S)[nH]c2cc(C(=O)NCCN(CC)CC)ccc2c1=O	0.12	1	1.2	-8.8*	538	204
CCc1ccc(C(=O)N2CCN(c3ccc(F)cc3)CC2)s1	-1.4	-1.8	0.9	-6.5*	507*	229
CCCCNC(=O)CN1C(=O)NC2(CCCc3ccccc32)C1=O (stereo not drawn)	.	0.11	1	.	.	.
CC1CCN(S(=O)(=O)c2ccc(NC(=O)CN3CCCC(C)C3)cc2)CC1 (stereo not drawn)	.	-1.3	1.4	.	.	.
Cc1ccc(C)c(C(=O)CN2C3=NCCCN3c3ccccc32)c1	.	-1.9	1	.	.	.
CN(C)c1ccc(-c2nc3ccccc3n2C)cc1	-0.037	0.11	0.9	-0.052	.	.
C=C(C)CSc1nnc([C@@H](NC(=O)OC(C)(C)C)C(C)CC)o1 (stereo partly drawn)	-1	-2.2	1.2	-0.11	.	.
